Compound activity from PubChem BioAssay.
An excerpt weighted towards active compounds, which were near 3.2% of everything screened.
EWS-Fli inh – EWS/Fli-driven NR0B1 reporter inhibitors, primary screen, A673 cells, NR0B1 luciferase, luminescence, MLPCN library; viability-normalised; inhibition, % at 12.6 µM; hit rate 0.67% among 350,000;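 active = mean inhibition of at least 50% after viability correction, with every replicate also passing that limit; inconclusive = mean reaches 50% but only one of two replicates passes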;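 note: firefly luciferase signal divided by Alamar Blue viability fluorescence both relative to DMSO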
PAX8 reporter – inhibitors of PAX8-driven TPO luciferase reporter, primary screen, RMG-I cells, single concentration; SteadyGlo, 24 h; inhibition, % at 12.6 µM; hit rate 1.2% among 360,000; AID 652154, 2013;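 active = mean replicate inhibition at least 60% with every replicate also reaching 60%; inconclusive = only one of the two criteria is met; inactive = mean below 60% and not all replicates reaching 60%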;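 note: luciferase light reporting Pax8 driven TPO promoter activity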
TWEAK Fn14 block – inhibitors of TWEAK-Fn14 signaling, primary screen, luciferase reporter cells, uHTS; TWEAK-stimulated Fn14 reporter cells, luciferase luminescence, 8 h; inhibition, % at 10 µM; hit rate 2% among 360,000; AID 1159606, 2016; in the data active = inhibition above about 50%
LMP1 NFkB inh – EBV LMP1-driven NF-kappaB luciferase reporter inhibitors, primary screen, cell-based, luminescence, single point; LMP1-induced NF-kappaB luciferase reporter cells; inhibition, % at 12.5 µM; hit rate 0.69% among 350,000; AID 504558, 2011; in the data active = inhibition above about 41%; inconclusive = no clear call, values can overlap the other calls
TROY NFkB inh – inhibitors of TROY-driven NF-kB signaling, primary screen, Q293 LMP1-TROYcd cells, NF-kB luciferase, uHTS. Q293 LMP1-TROYcd NF-kB luciferase reporter, 4 h. inhibition, % at 10 µM. hit rate 0.98% among 360,000. AID 1347056, 2019;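 active = compounds whose plate-normalised and pattern-corrected inhibition of the luciferase reporter signal at the single screening dose is 50% or more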
LGR2 antag – inhibitors of bursicon-induced LGR2 CRE-luciferase signal, primary screen, cell-based, HEK293, CRE-luciferase reporter, bursicon stimulation; bursicon-stimulated, 4 h; Drosophila bursicon receptor LGR2 (rickets); hit rate 0.35% among 380,000; inhibition, % at 9.99 µM;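 active = drop in luminescence signal, shown as inhibition above about 50% in the replicate tests, limit read from the data, passing the limit was not always enough; inconclusive = probably only some replicates passing the limit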;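 note: agonist challenge used bursicon conditioned medium at about half maximal strength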
Hits are given with their value; - = inactive; ? = inconclusive; . = not tested or not shown.

SMILES	EWS-Fli inh	PAX8 reporter	TWEAK Fn14 block	LMP1 NFkB inh	TROY NFkB inh	LGR2 antag
O=c1[nH]c(=O)n(-c2ccc(Br)cc2)c(O)c1C=NC(CO)(CO)CO	-	-	-	.	-	-
CCOC(=O)[C@]12Cc3ccc(C)cc3[C@H]1N(C1CCCCC1)C(=O)c1cc(OC)ccc12	?	101	101	.	-	55
COc1ccc(-c2ccc([C@@H]3[C@@H](CO)N4CCCCN(C(=O)Cc5ccncc5)C[C@H]34)cc2)cc1	-	-	.	.	.	-
COc1cc(/C=C/c2nc3ccccc3c(=O)n2-c2ccc(O)cc2)ccc1O	-	-	54	-	-	-
N#Cc1ccc(-c2ccc([C@@H]3[C@H](CO)N4CCCCN(C(=O)Cc5ccccc5)C[C@@H]34)cc2)cc1	-	-	.	.	.	-
Cc1cccc2nc(-c3ccccc3)c(-c3ccc(CN4CCC(n5c(=O)[nH]c6ccccc65)CC4)cc3)nc12	-	-	-	.	-	-
CCOC(=O)[C@@H]1[C@@H]2NC(=S)N(C)[C@@]1(COCc1ccc(OC)cc1)Oc1ccccc12	-	-	.	.	.	.
NC(Cc1ccc(Cl)cc1)c1csc(Nc2ncccn2)n1 (centres undefined)	-	-	58	.	-	?
COCCNC(=O)c1c(N)n(CCC(C)C)c2nc3ccccc3nc12	.	.	-	-	73	.
COc1ccc(CCNCc2sccc2C)cc1OC	-	-	77	-	-	-
Oc1c(Cl)cccc1Cc1cc(Cl)cc(Cl)c1O	-	-	65	-	66	-
Nc1ccc(CC(N)c2csc(Nc3ncccn3)n2)cc1 (centres undefined)	-	-	-	.	-	-
CCn1c(O)c(C=Nc2ccc(S(N)(=O)=O)cc2)c(=O)n(CC)c1=S	-	-	-	-	-	.
CNc1ccc2nc3ccccc3[n+](C)c2c1	-	65	-	-	-	-
COCCNC(=O)c1c(NC(=O)c2ccc(Br)o2)n(Cc2ccccc2)c2nc3ccccc3nc12	-	-	58	-	68	-
NC(Cc1ccc(F)cc1)c1csc(Nc2ncccn2)n1 (centres undefined)	-	74	-	.	-	-
O=C(NC(=C(Cl)Cl)P(=O)(c1ccccc1)c1ccccc1)c1ccccc1	-	108	-	-	-	-
CN(C)c1ccc(/C=C/C=C2/C(=O)NC(=O)N(c3ccccc3)C2=O)cc1	57	-	92	-	-	.
Oc1ccccc1-[n+]1c(-c2ccccc2)cc(-c2ccccc2)cc1-c1ccccc1	-	78	-	-	-	-
O=C(Cc1ccccc1)N1CCCCN2[C@H](CO)[C@H](c3ccc(C#CC4(O)CCCC4)cc3)[C@@H]2C1	-	-	.	.	.	-
COc1cc2c(cc1OC)CN(c1ccc([N+](=O)[O-])c(C(F)(F)F)c1)CC2	-	-	74	-	-	93
CN(C)C(=O)O/N=C(\N)COc1ccc(C(C)(C)C)cc1	57	-	-	-	-	-
COc1ccc2c(c1OC)CN1CCc3cc4c(cc3C1C2)OCO4 (centres undefined)	-	-	-	-	-	-
O=C(O)[C@H]1[C@H](CO)[C@H]2Cn3c(ccc(-c4ccccc4)c3=O)[C@@H]1N2C(=O)C1CCCCC1	-	-	.	.	.	-
COc1ccc2c(c1OC)CN1CCc3cc4c(cc3[C@H]1C2)OCO4	.	.	-	-	-	.
SMILES	EWS-Fli inh	PAX8 reporter	TWEAK Fn14 block	LMP1 NFkB inh	TROY NFkB inh	LGR2 antag
COc1ccc(-c2ccc3n(c2=O)C[C@H]2[C@H](CO)[C@@H](C(=O)O)[C@@H]3N2C(=O)c2ccccc2F)cc1	-	.	.	.	.	-
Cc1cc(OCC(=O)N2CCC(C(N)=O)CC2)c2c3c(c(=O)oc2c1)CCCC3	-	.	91	-	-	.
COc1ccccc1CN1[C@H](CO)[C@@H](c2ccccc2)C12CN(C(=O)Cc1ccccc1)C2	-	-	.	.	.	-
Cc1ccccc1-[n+]1c(-c2ccccc2)cc(-c2ccccc2)cc1-c1ccccc1	-	95	89	?	63	-
O=C(O)[C@H]1[C@H](CO)[C@H]2Cn3c(ccc(-c4ccc(F)cc4)c3=O)[C@@H]1N2CC1CCCCC1	-	-	.	.	.	-
C/C(=C\c1ccc(N(C)C)cc1)[N+](=O)[O-]	52	.	-	-	-	96
COC(=O)[C@H]1[C@H](CO)[C@H]2Cn3c(ccc(-c4ccccc4F)c3=O)[C@@H]1N2Cc1ccncc1	-	-	.	.	.	-
CN1C[C@H](CO)C[C@@H]2c3cccc4[nH]cc(c34)C[C@H]21	-	-	-	-	-	-
O=C(Cc1cccnc1)N1CCCCN2[C@H](CO)[C@@H](c3ccc(/C=C/c4ccccc4)cc3)[C@@H]2C1	-	-	.	.	.	-
O=C(c1cccc([N+](=O)[O-])c1)C12CN3CN(CN(C3)C1)C2	-	-	-	-	-	-
CCOC(=O)[C@]12Cc3cc(OC)ccc3[C@H]1N(CC(=O)OC)C(=O)c1ccccc12	-	-	-	.	-	-
Cc1ccc(OCCOc2cccc(C=C3C(=O)NC(=O)NC3=O)c2)c(C)c1	?	-	89	45	-	77
C=C1C2C[C@@]3([C@@H]1O)[C@@H](C[C@@H]2O)[C@@]12C4[C@@H]3C[C@@H]1[C@@](C)(CC[C@@H]2O)CN4CC	-	-	-	-	-	-
COc1ccc(CCn2c(O)c(C=Nc3ccc(F)cc3)c(=O)[nH]c2=O)cc1OC	-	-	-	.	-	-
O=C1CNC[C@@H]2[C@@H](c3ccc(Br)cc3)[C@@H](CO)N12	-	-	.	.	.	-
COC(=O)[C@@H]1[C@@H](CO)[C@@H]2Cn3c(ccc(-c4cccc(F)c4)c3=O)[C@H]1N2Cc1ccncc1	-	-	.	.	.	-
CCCOC(=O)c1ccc(-[n+]2c(-c3ccccc3)cc(-c3ccccc3)cc2-c2ccccc2)cc1	74	88	62	-	-	-
COC(=O)C1=C(C(=O)OC)SC2(S1)C(C(=O)OC)=C(C(=O)OC)Sc1c2ssc1=O	-	-	59	-	-	-
CC(C)(O)C(=O)Nc1ccc([N+](=O)[O-])c(C(F)(F)F)c1	-	.	-	-	-	-
CC=Cc1ccc2n(c1=O)C[C@H]1[C@H](CO)[C@@H](C(=O)N(C)C)N[C@@H]21 (mixture of isomers)	-	-	.	.	.	-
